We go through 29 compounds from the supplement of paper PMC10037445.

Each structure is given as a SMILES string. Over roughly 2,900 compounds, “IRF Lucia reporter activity, fold change vs agonist alone” has its median near 0.9; the highest 2% begin near 2.8. For the sample, the highest values were picked, then their nearest neighbours and some compounds at random.

Assay [1] concerns RAW-Dual. Description: IRF Lucia reporter activity, fold change vs agonist alone; cytotoxicity flag (confluency mask): not cytotoxic; higher = enhanced IRF activity. The method, boiled down: (§1)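 RAW-Dual macrophages were seeded in DMEM at 50,000 cells/well in 384-well plates, given 50 nL of library stock by pin tool, and given a PRR agonist 1 h later. Plates were held at 37 °C, 5% CO2 for 20 hours, after which supernatant was read for IRF by QuantiLuc luminescence and for NF-κB by QuantiBlue absorbance at 620 nm. Reporter activity is expressed as fold change over wells that received agonist alone. A well was called cytotoxic when IncuCyte confluency fell below 70% of agonist controls in both mask sets.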

Assay [2] concerns RAW-Dual. The experiment in a line: IRF Lucia reporter activity, fold change vs agonist alone; higher = enhanced IRF activity. To be noted: agonist: MPLA (TLR4) […]. The procedure, abridged:
as §1

Assay [3] relates to RAW-Dual. Description: IRF Lucia reporter activity, fold change vs agonist alone; cytotoxicity flag (confluency mask): cytotoxic (confluency <70% of control); higher = enhanced IRF activity. The procedure, abridged: as §1
The mark [4] stands for this setting: agonist: 3'3'-cGAMP (STING) 10 ug/mL.
Where [5] appears, read: library stock concentration (final ~1000-fold dilution): 10 mM, cytotoxicity flag (confluency mask): not cytotoxic.

With `CC1CCC2C(C)C(OC(=O)CCC(=O)O)OC3OC4(C)CCC1C32OO4` (centres undefined) (library stock concentration (final ~1000-fold dilution): 10 mM), the “IRF Lucia reporter activity” value worked out at 0.638 with RAW-Dual [1] (setting [4]) and 0.706 in the assay with RAW-Dual [1] (agonist: LPS (TLR4) 0.1 ug/mL).

With `CC1CCC2C(C)C(OC(=O)CCC(=O)O)OC3OC4(C)CCC1C32OO4` (centres undefined), in the assay on RAW-Dual [2] (setting [5]), the “IRF Lucia reporter activity” value turned out to be 0.737.

As for `COc1ccc(CCc2nc3cc(-c4c(C)noc4C)ccc3n2CC(C)N2CCOCC2)cc1Cl` (centres undefined) (library stock concentration (final ~1000-fold dilution): 10 mM), the “IRF Lucia reporter activity” value in the assay with RAW-Dual [1] (setting [4]) is 0.452; in the assay on RAW-Dual [1] (agonist: LPS (TLR4) 0.1 ug/mL), 0.421.

With `COc1ccc(CCc2nc3cc(-c4c(C)noc4C)ccc3n2CC(C)N2CCOCC2)cc1Cl` (centres undefined), the “IRF Lucia reporter activity” value in the assay on RAW-Dual [2] (setting [5]) amounted to 0.203.

Take `Cc1cc(C)c(/C=C2\C(=O)Nc3ccccc32)[nH]1` (library stock concentration (final ~1000-fold dilution): 10 mM): the “IRF Lucia reporter activity” value amounted to 0.77 in the assay with RAW-Dual [1] (setting [4]) and 0.578 in the assay with RAW-Dual [1] (agonist: LPS (TLR4) 0.1 ug/mL).

Turning to `Cc1cc(C)c(/C=C2\C(=O)Nc3ccccc32)[nH]1`, the “IRF Lucia reporter activity” value in the assay on RAW-Dual [2] (setting [5]) amounted to 0.781.

For `COC1=CC(c2cc3ccccc3[nH]2)=N/C1=C\c1[nH]c(C)cc1C.CS(=O)(=O)O`, in the assay with RAW-Dual [2] (setting [5]), the “IRF Lucia reporter activity” value worked out at 5.45.

Consider `COC1=CC(c2cc3ccccc3[nH]2)=N/C1=C\c1[nH]c(C)cc1C.CS(=O)(=O)O` (library stock concentration (final ~1000-fold dilution): 10 mM), for which the “IRF Lucia reporter activity” value is 0.38 in the assay on RAW-Dual [1] (setting [4]) and 3.87 with RAW-Dual [1] (agonist: LPS (TLR4) 0.1 ug/mL).

Regarding `O=C(c1cc(-c2cc3c(cc2C(=O)N2Cc4ccccc4CC2CN2CCOCC2)OCO3)n2c1CCCC2)N(c1ccccc1)c1ccc(O)cc1` (centres undefined) (library stock concentration (final ~1000-fold dilution): 10 mM), the “IRF Lucia reporter activity” value in the assay with RAW-Dual [1] (setting [4]) was found to be 0.268; with RAW-Dual [1] (agonist: LPS (TLR4) 0.1 ug/mL) it was 0.935.

With `Oc1cc(O)c2c(c1)OC(c1ccc(O)c(O)c1)C(O)[C@H]2c1c(O)cc(O)c2c1OC(c1ccc(O)c(O)c1)C(O)C2` (some centres undefined) (library stock concentration (final ~1000-fold dilution): 10 mM), the “IRF Lucia reporter activity” value was 0.867 in the assay with RAW-Dual [1] (setting [4]) and 1.27 with RAW-Dual [1] (agonist: LPS (TLR4) 0.1 ug/mL).

On to `COc1ncc(-c2cc(-c3ncc(CN4CC(C)OC(C)C4)o3)c3cn[nH]c3c2)cc1NS(C)(=O)=O` (centres undefined) (library stock concentration (final ~1000-fold dilution): 10 mM), for which the “IRF Lucia reporter activity” value with RAW-Dual [3] (setting [4]) was determined as 0.865; in the assay on RAW-Dual [3] (agonist: LPS (TLR4) 0.1 ug/mL) it was 4.5.

For the compound `CC(C)N1CCN(Cc2cnc(-c3cc(-c4cccc5[nH]ccc45)cc4[nH]ncc34)o2)CC1` (library stock concentration (final ~1000-fold dilution): 10 mM), the results for the “IRF Lucia reporter activity” value in the assay with RAW-Dual [1] (setting [4]) and with RAW-Dual [1] (agonist: LPS (TLR4) 0.1 ug/mL) were 0.609 and 1.42, respectively.

For `CN1CCN(C(=O)c2ccc(-c3ccc4c(C=O)c(O)ccc4c3)s2)CC1` (library stock concentration (final ~1000-fold dilution): 10 mM), the figures for the “IRF Lucia reporter activity” value in the assay with RAW-Dual [1] (setting [4]) and with RAW-Dual [1] (agonist: LPS (TLR4) 0.1 ug/mL) were 0.228 and 0.45, respectively.

For `Cc1cnc(Nc2ccc(F)cc2Cl)nc1-c1c[nH]c(C(=O)NC(CO)c2cccc(Cl)c2)c1` (centres undefined) (library stock concentration (final ~1000-fold dilution): 10 mM), the “IRF Lucia reporter activity” value in the assay with RAW-Dual [1] (setting [4]) came out at 0.474; in the assay with RAW-Dual [1] (agonist: LPS (TLR4) 0.1 ug/mL) it was 1.16.

Consider `CN1CCc2c(c3ccccc3n2Cc2ccc(C(=O)NO)cc2)C1.Cl`, for which, in the assay with RAW-Dual [2] (setting [5]), the “IRF Lucia reporter activity” value was determined as 5.65.

With `CN1CCc2c(c3ccccc3n2Cc2ccccc2)C1.CN1CCc2c(c3ccccc3n2Cc2ccccc2)C1.O=S(=O)(O)c1cccc2c(S(=O)(=O)O)cccc12` (library stock concentration (final ~1000-fold dilution): 2 mM), the “IRF Lucia reporter activity” value worked out at 1.04 in the assay with RAW-Dual [1] (setting [4]) and 1 with RAW-Dual [1] (agonist: LPS (TLR4) 0.1 ug/mL).

As to `CN1CCc2c(c3ccccc3n2Cc2ccc(C(=O)NO)cc2)C1` (library stock concentration (final ~1000-fold dilution): 10 mM), the “IRF Lucia reporter activity” value was found to be 0.943 in the assay with RAW-Dual [1] (setting [4]) and 1.19 in the assay with RAW-Dual [1] (agonist: LPS (TLR4) 0.1 ug/mL).

Regarding `CN1CCc2c(c3ccccc3n2Cc2ccc(C(=O)NO)cc2)C1.Cl` (library stock concentration (final ~1000-fold dilution): 10 mM), the “IRF Lucia reporter activity” value in the assay with RAW-Dual [1] (setting [4]) was determined as 1.18; in the assay on RAW-Dual [1] (agonist: LPS (TLR4) 0.1 ug/mL) it was 4.79.

As to `CN1CCc2c(c3ccccc3n2Cc2ccccc2)C1.CN1CCc2c(c3ccccc3n2Cc2ccccc2)C1.O=S(=O)(O)c1cccc2c(S(=O)(=O)O)cccc12`, the “IRF Lucia reporter activity” value in the assay on RAW-Dual [2] (library stock concentration (final ~1000-fold dilution): 2 mM, cytotoxicity flag (confluency mask): not cytotoxic) was found to be 1.25.

Turning to `COc1ccc(CC(=O)Nc2nc3c(s2)CCc2ccccc2-3)cc1OC` (library stock concentration (final ~1000-fold dilution): 10 mM), the “IRF Lucia reporter activity” value is 0.989 with RAW-Dual [1] (setting [4]) and 0.961 in the assay with RAW-Dual [1] (agonist: LPS (TLR4) 0.1 ug/mL).

Consider `COc1cccc(C=NCCN=Cc2cccc(OC)c2[O-])c1[O-].[Cl-].[Mn+2]`, for which, in the assay with RAW-Dual [2] (setting [5]), the “IRF Lucia reporter activity” value turned out to be 0.946.

Take `COc1cccc(C=NCCN=Cc2cccc(OC)c2[O-])c1[O-].[Cl-].[Mn+2]` (library stock concentration (final ~1000-fold dilution): 10 mM): the “IRF Lucia reporter activity” value was 1.06 in the assay with RAW-Dual [1] (setting [4]) and 0.762 with RAW-Dual [1] (agonist: LPS (TLR4) 0.1 ug/mL).

`Cc1nc(Nc2cnn(C3CCNCC3)c2)nc2c1N(C)C(=O)c1cc3ccccc3cc1N2C`: in the assay with RAW-Dual [2] (library stock concentration (final ~1000-fold dilution): 10 mM, cytotoxicity flag (confluency mask): cytotoxic (confluency <70% of control)), the “IRF Lucia reporter activity” value was determined as 3.71.

For the compound `CCOc1cc(N2CCC(O)CC2)ccc1Nc1ncc2c(n1)N(C)c1ccccc1C(=O)N2C`, the “IRF Lucia reporter activity” value in the assay with RAW-Dual [2] (setting [5]) amounted to 0.32.

Consider `CN1c2ccccc2C(=O)Nc2cnc(Nc3ccc(N4CCC(O)CC4)cc3)nc21` (library stock concentration (final ~1000-fold dilution): 10 mM), for which the “IRF Lucia reporter activity” value in the assay on RAW-Dual [1] (setting [4]) was found to be 0.137; in the assay on RAW-Dual [1] (agonist: LPS (TLR4) 0.1 ug/mL) it was 0.438.

On to `CCOc1cc(N2CCC(O)CC2)ccc1Nc1ncc2c(n1)N(C)c1ccccc1C(=O)N2C` (library stock concentration (final ~1000-fold dilution): 10 mM), for which the “IRF Lucia reporter activity” value with RAW-Dual [1] (setting [4]) worked out at 0.518; in the assay on RAW-Dual [1] (agonist: LPS (TLR4) 0.1 ug/mL), 0.253.

Take `Cc1nc(Nc2cnn(C3CCNCC3)c2)nc2c1N(C)C(=O)c1cc3ccccc3cc1N2C` (library stock concentration (final ~1000-fold dilution): 10 mM): the “IRF Lucia reporter activity” value amounted to 1.96 in the assay with RAW-Dual [3] (setting [4]) and 3.05 with RAW-Dual [3] (agonist: LPS (TLR4) 0.1 ug/mL).

As for `CC(C)(C)CC1NC(C(=O)NC2CCC(O)CC2)C(c2cccc(Cl)c2F)C12C(=O)Nc1cc(Cl)ccc12` (centres undefined) (library stock concentration (final ~1000-fold dilution): 10 mM), the entries for the “IRF Lucia reporter activity” value in the assay on RAW-Dual [3] (setting [4]) and in the assay on RAW-Dual [3] (agonist: LPS (TLR4) 0.1 ug/mL) were 0.342 and 3.33, respectively.

With `COc1cc(C(=O)O)ccc1NC(=O)C1NC(CC(C)(C)C)C(C#N)(c2ccc(Cl)cc2F)C1c1cccc(Cl)c1F` (centres undefined) (library stock concentration (final ~1000-fold dilution): 10 mM), the “IRF Lucia reporter activity” value in the assay on RAW-Dual [1] (setting [4]) stood at 0.62; in the assay on RAW-Dual [1] (agonist: LPS (TLR4) 0.1 ug/mL), 0.186.
